Assay outcomes: PubChem, National Center for Advancing Translational Sciences (NCATS)
Only some compounds are listed: those with a hit (about 6.8% of all), similar ones and a draw of the others.
MCF10A rereplic: A quantitative high throughput screen for small molecules that induce DNA re-replication in MCF 10a normal breast cells. MCF 10A DNA re-replication, Hoechst nuclear intensity, 48 h. Potency, µM (top dose mostly 46.1 µM), actives largely listed as activators. 350,000 tested, 2.9% active; note: nearly all actives have a fitted effect of over 50% in size
SW480 rerep: A quantitative high throughput screen for small molecules that induce DNA re-replication in SW480 colon adenocarcinoma cells; SW480 DNA re-replication, Hoechst DNA content imaging, 48 h; Potency, µM (highest dose often 46.1 µM), most hits filed as activators; 340,000 tested, 1.8% active; AID 624297, 2012; note: nearly all actives have a fitted effect of over 55% in size
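Image-based read-out: total Hoechst fluorescence of nuclei (405 nm excitation, 500-530 nm emission), with hits raising the fraction of high-intensity nuclei. SW480 colon cells incubated 48 hr with compounds at 37 C.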
TSG101-PTAP inh: qHTS Assay for Iinhibitors of HIV-1 Budding by Blocking the Interaction of PTAP/TSG101; Fluorescence polarization, FITC-PTAP peptide / Tsg101 binding; Potency, µM (doses to about 115 µM), actives largely listed as inhibitors; 340,000 tested, under 10 active; AID 493005, 2010; active = well fitted inhibition curve with a large enough effect in the main read-out, with a control signal flat, not every such curve was filed as active; inconclusive = small, poorly fitted or top-dose-only effect, or effect the other way, or a change in a side signal; inactive = no such curve, though single readings can be large or run the other way
Target sequence (Q99816 whole entry, looked up): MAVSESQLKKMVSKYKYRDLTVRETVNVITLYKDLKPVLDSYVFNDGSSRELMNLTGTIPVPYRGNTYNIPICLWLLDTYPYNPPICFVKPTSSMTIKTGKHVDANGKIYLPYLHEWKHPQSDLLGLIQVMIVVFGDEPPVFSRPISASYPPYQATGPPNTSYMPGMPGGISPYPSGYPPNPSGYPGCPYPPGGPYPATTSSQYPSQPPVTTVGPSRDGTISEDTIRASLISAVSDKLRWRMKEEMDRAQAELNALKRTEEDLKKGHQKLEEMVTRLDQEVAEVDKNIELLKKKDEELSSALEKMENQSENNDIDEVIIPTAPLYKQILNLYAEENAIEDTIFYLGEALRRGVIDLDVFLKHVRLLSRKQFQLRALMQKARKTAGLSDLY
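Compounds were pin-transferred onto Tsg101 binding domain (10 uM final) in HEPES pH 7.5 buffer, then FITC-PTAP peptide was added at 50 nM final. After 20 min at RT, polarization reported peptide displacement across a qHTS concentration series.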
KB-V1 cytotox: qHTS assay for MDR1-selective chemotherapeutics: Primary screen using the drug-selected MDR subline cells KB-V1 | KB-V1 MDR cells viability, CellTiter-Glo, 72 h | AID 1347076, 2019 | Potency, µM (doses to about 46.1 µM), hits mostly cytotoxic | 400,000 tested, 3.4% active; note: nearly all actives have a fitted effect of over 60% in size
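Cytotoxicity via CellTiter-Glo luminescence after 72 h compound exposure at 37 degrees C. Cells: drug-selected KB-V1 line, DMEM phenol-red free plus 10% FBS. Compounds tested at multiple concentrations; normalized data fitted to concentration-effect curves.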
KB-3-1 tox: qHTS assay for MDR1-selective chemotherapeutics: Primary screen using the parental adenocarcinoma cell KB-3-1. KB-3-1 viability, CellTiter-Glo ATP luminescence, 72 h. Potency, µM (doses to about 46.1 µM), usual class: cytotoxic. 400,000 tested, 1.4% active. AID 1347075, 2019; note: nearly all actives have a fitted effect of over 60% in size
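Parental KB-3-1 adenocarcinoma cells in phenol-red-free DMEM with 10% FBS were pin-treated with compounds at several concentrations, incubated 72 h at 37 °C, and viability read by CellTiter-Glo luminescence; concentration-effect curves were fitted after normalization.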
PINK1 expr mod: A Quantitative High throughput Screen to Identify Chemical Modulators of PINK1 Expression; PINK1 immunofluorescence, high-content cytometry, 24 h; AID 624263, 2012; 410,000 tested, 0.2% active; Potency, µM (top dose mostly 76.6 µM), hits mostly activators; active = well fitted activation curve with a large enough effect; inconclusive = small, poorly fitted or top-dose-only effect; cell line not stated here; note: nearly all actives have a fitted effect of over 65% in size
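Compound titrations (5 concentrations, 24 h) on a stable cell line; DMSO and CCCP controls. Endpoint: fixed-cell PINK1 immunofluorescence with mitochondrial, cell and nuclear markers, scanned by microplate cytometer.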
Each line names hits and unclear results; the compound was inactive in the other large screens. Unless noted, calls come from the whole dose curve; as a rule, active = well fitted curve in the direction sought with a large enough effect; inconclusive = small, poorly fitted or top-dose-only effect, or another doubt; inactive = no such curve, though single readings can be large; an effect the other way counts as inactive or inconclusive.

CC(C)OC(=O)CSc1nc(N)c(C#N)c(-c2cccs2)c1C#N	MCF10A rereplic inconclusive, SW480 rerep inconclusive, KB-V1 cytotox 21µM, PINK1 expr mod inconclusive
Nc1cccc(Nc2nc(OC(C(F)(F)F)C(F)(F)F)nc(OC(C(F)(F)F)C(F)(F)F)n2)c1	MCF10A rereplic inconclusive, KB-V1 cytotox 23.1µM, KB-3-1 tox 18.4µM, PINK1 expr mod inconclusive
Cc1ccc(NC(=O)CCCN2C(=O)COc3ccc(C)cc32)c(Cl)c1	none (no result: MCF10A rereplic, SW480 rerep, TSG101-PTAP inh, KB-V1 cytotox, KB-3-1 tox)
COc1ccc(C2CC(=O)C3=C(C2)Nc2ncnn2C3c2ccccc2C)cc1 (stereo unspecified)	KB-V1 cytotox 16µM
O=C(Nc1ccccc1)Nc1ccc(F)c([N+](=O)[O-])c1	MCF10A rereplic 15µM, KB-V1 cytotox inconclusive, KB-3-1 tox inconclusive, PINK1 expr mod inconclusive
O=C(Cn1cc(S(=O)(=O)Cc2ccccc2Cl)c2ccccc21)Nc1ccc(F)cc1F	none (no result: MCF10A rereplic, SW480 rerep, TSG101-PTAP inh)
Cc1cc(C)c(NC(=O)Cn2c(=O)nc(-c3ccccc3)c3cc(Cl)ccc32)c(C)c1	none (no result: MCF10A rereplic, SW480 rerep, TSG101-PTAP inh, KB-V1 cytotox, KB-3-1 tox)
O=C(Nc1ccccc1)N1CCCC2(CCNCC2)C1	none (no result: MCF10A rereplic, SW480 rerep, TSG101-PTAP inh, KB-V1 cytotox, KB-3-1 tox)
CC(=O)c1ccc(NC(=O)c2sc3nc(N4CCOCC4)c4c(c3c2N)CCCC4)cc1	MCF10A rereplic 2.3µM, SW480 rerep inconclusive
O=C(Nc1ccc(-c2ccco2)cc1)C1CCCN(Cc2ccc(CO)o2)C1 (stereo unspecified)	none
Cc1cccn2c(=O)c(C(=O)NCCCN3CC(C)CC(C)C3)c(O)nc12 (stereo unspecified)	SW480 rerep inconclusive
COc1ccc(OC)c(NC(=O)Nc2cccc3ccccc23)c1	MCF10A rereplic inconclusive, KB-V1 cytotox 7.31µM (no result: TSG101-PTAP inh)
c1ccc(-c2csc3ncnc(Sc4nnnn4-c4ccccc4)c23)cc1	KB-3-1 tox inconclusive (no result: MCF10A rereplic, SW480 rerep, TSG101-PTAP inh)
CC1CCN(S(=O)(=O)c2cn(CC(=O)N3CC(C)CC(C)C3)c(=O)c3ccccc23)CC1 (stereo unspecified)	KB-V1 cytotox 1.3µM
O=C(NCc1cccnc1)c1ccc([N+](=O)[O-])o1	MCF10A rereplic 14.6µM, SW480 rerep 2.91µM, KB-V1 cytotox 23.1µM
COC(=O)c1cccc(S(=O)(=O)N2CCCC2)c1	none
Cc1cc2cc(CN(Cc3ccco3)C(=S)NCC3CCCO3)c(=O)[nH]c2cc1C (stereo unspecified)	KB-V1 cytotox 9.2µM
CC(=O)N1CCN(S(=O)(=O)c2cccc(C(=O)OCc3cccc(F)c3)c2)CC1	KB-V1 cytotox 18.4µM
CC(Cc1ccc(O)c(O)c1)(NN)C(=O)O (stereo unspecified)	none (no result: MCF10A rereplic, SW480 rerep, TSG101-PTAP inh, KB-V1 cytotox, KB-3-1 tox)
Cc1ccc(C(C(=O)NCc2ccccc2)N(Cc2cccs2)C(=O)c2ccc3c(c2)OCCO3)cc1 (stereo unspecified)	SW480 rerep inconclusive, KB-3-1 tox inconclusive
NC(=O)N/N=C/c1ccc(-c2ccc([N+](=O)[O-])cc2)o1	MCF10A rereplic inconclusive
CCCN(CCC)CCCNC(=O)c1cc2c(-c3ccc(OC)c(OC)c3)nn(C)c2s1	MCF10A rereplic 18µM, SW480 rerep inconclusive, KB-V1 cytotox inconclusive
O=C(CSc1nnc(-c2cccs2)o1)Nc1cccc(C(F)(F)F)c1	none (no result: MCF10A rereplic, SW480 rerep, TSG101-PTAP inh)
CCOc1cc(C(=O)NN=C2CCCC2)cc(OCC)c1OCC	MCF10A rereplic 16µM, SW480 rerep inconclusive
O=C(/C=C/c1cccc([N+](=O)[O-])c1)Nc1ccc(NC(=O)c2cccs2)cc1	none
COc1cccc2c1Oc1ncccc1N(C(=O)CCC(=O)NCc1ccc(OC(C)C)cc1)C2	none (no result: MCF10A rereplic, SW480 rerep, TSG101-PTAP inh)
Cc1ccc(C)c(N(CC(=O)N/N=C/c2ccc(-c3ccc([N+](=O)[O-])cc3)o2)S(=O)(=O)c2ccccc2)c1	none
COc1ccccc1C(=O)Nc1nc2cc3c(cc2s1)OCCO3	MCF10A rereplic inconclusive, SW480 rerep inconclusive, KB-3-1 tox inconclusive
CC(=Nc1ccccc1)C1=C(O)CSC1=O	none
CCOC(=O)c1ccccc1NC(=O)Nc1cc2c(cc1N1CCCC1)n(C)c(=O)n2C	none (no result: MCF10A rereplic, SW480 rerep, TSG101-PTAP inh)
Nc1c(C(=O)N2CCOCC2)sc2nc(N3CCOCC3)c3c(c12)CCCC3	none
COc1ccccc1N1CCN(CC(=O)Nc2cc(C)nn2-c2nc(C)cc(C)n2)CC1	SW480 rerep 9.2µM, KB-3-1 tox 4.6µM
Cc1ccc(NC(=O)CC(=O)c2ccc([N+](=O)[O-])cc2)cc1S(=O)(=O)Nc1cccc(Cl)c1	KB-3-1 tox inconclusive, PINK1 expr mod 32µM
Cc1ccc(C(=O)Nc2cccc([N+](=O)[O-])c2)cc1S(=O)(=O)Nc1ccc(NC(=O)c2ccccc2)cc1	none
COc1cc2c(cc1OC)C1Cc3ccc(OC)c(OC)c3CN1CC2 (stereo unspecified)	none
Cc1ccccc1C1(CC(=O)N2CCCCC2C)CC(=O)N(Cc2cccnc2)C1=O (stereo unspecified)	none (no result: MCF10A rereplic, SW480 rerep, TSG101-PTAP inh, KB-V1 cytotox, KB-3-1 tox)
CCOC(=O)c1cc2sccc2n1CCCN1C(=O)c2ccccc2C1=O	MCF10A rereplic 21µM, KB-V1 cytotox inconclusive
Cc1ccccc1N1C(=O)[C@@H]2Cc3ccccc3CN2C1=O	KB-V1 cytotox 16.4µM
CCOc1ccccc1NC(=O)CN1C(=O)CC(c2ccc(C)c(C)c2)=Nc2ccccc21	none (no result: MCF10A rereplic, SW480 rerep, TSG101-PTAP inh)
Cc1ccc(S(=O)(=O)Nc2cccc(-c3ccc4nncn4n3)c2)cc1	MCF10A rereplic 4.1µM, SW480 rerep 2.6µM, KB-V1 cytotox 16µM, KB-3-1 tox 3.7µM
COc1ccc2[nH]c(C(=O)N/N=C/c3ccccc3OC)cc2c1	SW480 rerep inconclusive, KB-3-1 tox inconclusive
